Data on 10 molecules can be found in PubChem BioAssay (NCATS).

Records with an inconclusive call do not appear. Entries that show only a call come without a potency. Activity calls are given as the source filed them. Calls come from the whole dose curve; as a rule, active = well fitted inhibition curve with a large enough effect; inconclusive = small, poorly fitted or top-dose-only effect; inactive = flat fitted curve, though single readings scatter. Bridge positions count the residues as written; N and C are the ends. Square brackets hold non-standard residues; d marks the D form. Peptide text beside a SMILES is read from it. * marks the point of attachment. Ileψ(thiazoline)Cys = CC[C@H](C)[C@H](N)C1=N[C@H](C(=O)*)CS1; d(aIle) = CC[C@H](C)[C@@H](N)C(=O)O; dOrn = NCCC[C@@H](N)C(=O)O

The subject of this test is CP238. Put plainly: qHTS profiling for inhibitors of Plasmodium falciparum proliferation (AID 504749). Note: nearly all actives have a fitted effect of over 60% in size. To be noted: P. falciparum in erythrocytes, SYBR Green DNA, 72 h; series mostly up to 12.8 µM. The method in brief:
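SYBR Green fluorescence (ex 485 nm, em 535 nm) reports parasite DNA after 72 h compound exposure of infected red cells at 0.3% parasitemia, 2.5% hematocrit; signal normalized to 0.29 uM artemisinin and vehicle wells.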
(Quantitative high-throughput screening tests each substance at several concentrations.)
Take `C[C@H](CCC(=O)O)[C@H]1CC[C@@H]2[C@@H]3[C@@H](O)C[C@H]4C[C@@H](O)CC[C@@]4(C)[C@H]3CC[C@@]21C`: the Potency result is “inactive”.
The result for `CN(C/C=C\c1ccccc1)Cc1cccc2ccccc12` reads “inactive”; that for `CCN(CCCCOC(=O)c1ccc(OC)c(OC)c1)[C@@H](C)Cc1ccc(OC)cc1`, “inactive”.
To `C[C@H](C(=O)O)c1cccc(Oc2ccccc2)c1` belongs “inactive”; to `CC1(C)[C@@H](OC(=O)CCC(=O)O)CC[C@@]2(C)[C@H]1CC[C@@]1(C)[C@H]2C(=O)C=C2[C@H]3C[C@](C)(C(=O)O)CC[C@]3(C)CC[C@@]21C`, “inactive”.
As to `CCOC(=O)O[C@@H](C)OC(=O)[C@@H]1N2C(=O)[C@@H](NC(=O)[C@@H](N)c3ccccc3)[C@H]2SC1(C)C`, the Potency result was “inactive”.
To `Cc1ccsc1/C=C\C1=NCCCN1C` belongs “inactive”.
The result for `Cc1cccc(CN2CCN([C@@H](c3ccccc3)c3ccc(Cl)cc3)CC2)c1` reads “inactive”; that for `C#C[C@]1(O)CC[C@@H]2[C@H]3CCC4=CCCC[C@@H]4[C@@H]3CC[C@@]21C`, “inactive”; that for `CC[C@H](C)[C@H](N)C1=N[C@H](C(=O)N[C@@H](CC(C)C)C(=O)N[C@@H](CCC(=O)O)C(=O)N[C@@H](C(=O)N[C@H]2CCCCNC(=O)[C@@H](CC(N)=O)NC(=O)[C@@H](CC(=O)O)NC(=O)[C@@H](Cc3cnc[nH]3)NC(=O)[C@@H](Cc3ccccc3)NC(=O)[C@@H]([C@@H](C)CC)NC(=O)[C@@H](CCCN)NC2=O)[C@@H](C)CC)CS1` ({Ileψ(thiazoline)Cys}-LE[d(aIle)]K[dOrn][d(aIle)][dF][dH][dD][dN]; lactam 4-C), “inactive”.
